Bead autofluor – flagged as autofluorescent in microsphere protease counterscreen. actives 3.1% (n = 360,000). fluorescence intensity (concentration not given with the values). compound autofluorescence counterscreen, microsphere flow cytometry; stronger effect = higher value; in the data active means fluorescence intensity above about 16000; inconclusive means no clear call, values can overlap the other calls
FBA Mtb inh – inhibitors of M. tuberculosis fructose-bisphosphate aldolase | P9WQA3 | purified M. tuberculosis FBA, fluorescence read-out | inhibition, % at 1 µM | actives 2.3% (n = 360,000) | AID 588726; in the data active means inhibition above about 27%;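 further: 0% = vehicle and 100% = reference inhibitor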
BoNT A protease – blocks Botulinum neurotoxin A light chain protease | multiplex microsphere protease substrate cleavage, flow cytometry | inhibition, % at 10 µM | actives 0.17% (n = 360,000) | AID 588499; further: plate controls were buffer without enzyme for full effect and enzyme alone for no effect
GDH-TPI counter – inhibits GDH-TPI coupling enzymes, artifact for Mtb FBA screen; actives 1.2% (n = 360,000); GDH-TPI coupled enzyme counterscreen, NADH absorbance; AID 588335; inhibition, % at 4.8 µM; in the data active means inhibition above about 30%;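 further: 0% = DMSO wells and 100% = wells lacking the enzyme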
BoNT-F LC inh – inhibitors of Botulinum neurotoxin F light chain protease; actives 0.22% (n = 360,000); AID 588497; Multiplex microsphere protease cleavage assay, flow cytometry; inhibition, % at 10 µM; in the data active means inhibition above about 35%, passing the limit was not always enough; inconclusive means no clear call, values can overlap the other calls; further: plate controls were buffer without enzyme for full effect and enzyme alone for no effect
Anthrax LF inh2 – blocks Bacillus anthracis lethal factor protease. P15917. inhibition, % at 10 µM. multiplex microsphere protease cleavage assay, LF. actives 0.12% (n = 360,000). AID 588501; further: plate controls were buffer without enzyme for full effect and enzyme alone for no effect
Starred values were filed as active, the others as inactive. Rows were chosen to be rich in hits. Some 6.7% of all compounds tested hit in one or more screens of this group. Unless noted, no stated cut-off is given here; in the data, active means inhibition above about 30%; inconclusive means no clear call, values can overlap the other calls; inactive means below that.

Cc1c(C(=O)NCc2cccs2)oc2ccccc12 was read as Bead autofluor 23183*, FBA Mtb inh -7, BoNT A protease 0, GDH-TPI counter 6, BoNT-F LC inh -1 and Anthrax LF inh2 -3.
`CCN(CC)c1ccc(C=Nc2ccc(C#N)cc2)c(O)c1` gave Bead autofluor 2553, FBA Mtb inh -1, BoNT A protease 1, GDH-TPI counter 45*, BoNT-F LC inh -10 and Anthrax LF inh2 0.
`CCN(CC)S(=O)(=O)c1cc(C(=O)Oc2ccccc2OC)ccc1OC` gave Bead autofluor 22741*, FBA Mtb inh 1, BoNT A protease 1, GDH-TPI counter 1, BoNT-F LC inh 4 and Anthrax LF inh2 3.
O=C(CSc1ccccn1)N1CCN(c2ccc(Cl)cc2)CC1 was read as Bead autofluor 21847*, FBA Mtb inh 0, BoNT A protease inconclusive, GDH-TPI counter 9, BoNT-F LC inh 3 and Anthrax LF inh2 -1.
For C/C(N)=C(/C#N)C(=O)CSc1nc2cc(Cl)ccc2s1 the results were Bead autofluor 24839*, FBA Mtb inh 1, BoNT A protease inconclusive, GDH-TPI counter -4, BoNT-F LC inh -5 and Anthrax LF inh2 1.
Cc1ccc(C(=O)NCc2ccc3c(c2)OCO3)c(C)c1 was read as Bead autofluor 3002, FBA Mtb inh 153*, BoNT A protease 1, GDH-TPI counter 4, BoNT-F LC inh 1 and Anthrax LF inh2 -10.
Cc1c(N=Cc2ccncc2)c(=O)n(-c2ccccc2)n1C was read as Bead autofluor 5220, FBA Mtb inh -2, BoNT A protease -1, GDH-TPI counter 19, BoNT-F LC inh -38 and Anthrax LF inh2 1.
For CC[n+]1c(/C=C/N(C)c2ccccc2)sc2ccc(Cl)cc21 the results were Bead autofluor 6962, FBA Mtb inh -1, BoNT A protease 59*, GDH-TPI counter 5, BoNT-F LC inh 43* and Anthrax LF inh2 59*.
`O=C1CC(=O)C(n2cncn2)C(c2c(F)cccc2Cl)C1` (stereo not drawn) gave Bead autofluor 22544*, FBA Mtb inh -1, BoNT A protease 2, GDH-TPI counter 7, BoNT-F LC inh 4 and Anthrax LF inh2 -1.
Screening COC(=O)c1ccc2nc(C)c(C)nc2c1 returned Bead autofluor 20620*, FBA Mtb inh 5, BoNT A protease inconclusive, GDH-TPI counter 18, BoNT-F LC inh 0 and Anthrax LF inh2 -2.
For COCCn1c(SCC(=O)NCCc2ccccc2)nnc1-c1ccco1 the results were Bead autofluor 17231*, FBA Mtb inh -1, BoNT A protease -3, GDH-TPI counter 5, BoNT-F LC inh -3 and Anthrax LF inh2 -1.
For Cc1cc(C)cc(N(CCC#N)C(=O)COC(=O)C2=COCCO2)c1 the results were Bead autofluor 6349, FBA Mtb inh -1, BoNT A protease -2, GDH-TPI counter 0, BoNT-F LC inh -2 and Anthrax LF inh2 -3.
Screening COc1cccc(Cn2c3ccc(NC(=O)CCc4ccc(F)cc4)cc3c(=O)n2C)c1 returned Bead autofluor 3657, FBA Mtb inh 151*, BoNT A protease 0, GDH-TPI counter 4, BoNT-F LC inh -1 and Anthrax LF inh2 -8.
Screening CC1(C)NC(=O)N(CCCCOc2ccc3ccccc3c2Cl)C1=O returned Bead autofluor 24165*, FBA Mtb inh -1, BoNT A protease -1, GDH-TPI counter 3, BoNT-F LC inh -3 and Anthrax LF inh2 -1.
For COc1ccc(S(=O)(=O)N2CCC(C(=O)NC3(C)CCS(=O)(=O)C3)CC2)cc1OC (stereo not drawn) the results were Bead autofluor 4920, FBA Mtb inh -1, BoNT A protease -4, GDH-TPI counter 9, BoNT-F LC inh -12 and Anthrax LF inh2 7.
Screening CC(C)c1cc(C(N)=O)c(NC(=O)C2CCC2)s1 returned Bead autofluor 21955*, FBA Mtb inh -1, BoNT A protease 1, GDH-TPI counter -1, BoNT-F LC inh 4 and Anthrax LF inh2 0.
For O=C(CC1C(=O)NCCN1Cc1c(F)cccc1Cl)NC1CCCCCC1 (stereo not drawn) the results were Bead autofluor 6256, FBA Mtb inh 4, BoNT A protease 0, GDH-TPI counter -3, BoNT-F LC inh -4 and Anthrax LF inh2 -12.
For Cc1cc2c(cc1S(=O)(=O)NCc1ccccc1)NC(=O)CO2 the results were FBA Mtb inh 0 and GDH-TPI counter 10.
Screening Cc1ccc(NC(=O)CCCn2c(=S)[nH]c3ccsc3c2=O)cc1C returned Bead autofluor 5193, FBA Mtb inh 0, BoNT A protease -1, GDH-TPI counter 8, BoNT-F LC inh -2 and Anthrax LF inh2 -2.
For O=C(NNC(=O)c1ccc(Cn2cccn2)o1)NC12CC3CC(CC(C3)C1)C2 the results were Bead autofluor 6364, FBA Mtb inh 2, BoNT A protease 0, GDH-TPI counter -8, BoNT-F LC inh -2 and Anthrax LF inh2 1.
`CN(C)/C=C/c1onc(-c2c(F)cccc2Cl)c1C#N` gave Bead autofluor 2020, FBA Mtb inh -2, BoNT A protease 0, GDH-TPI counter 31*, BoNT-F LC inh 2 and Anthrax LF inh2 -3.
For Cc1ccc(Cn2ccsc2=NC(=O)CCl)cc1 the results were Bead autofluor 3951, FBA Mtb inh -1, BoNT A protease 0, GDH-TPI counter -2, BoNT-F LC inh -1 and Anthrax LF inh2 -2.
For Cc1cccnc1NC(=O)Nc1cccs1 the results were Bead autofluor 22281*, FBA Mtb inh -2, BoNT A protease inconclusive, GDH-TPI counter -8, BoNT-F LC inh -3 and Anthrax LF inh2 -6.
Screening COc1cc(NC(=S)N2CCN(C/C=C/c3ccccc3)CC2)cc(OC)c1 returned Bead autofluor 1912, FBA Mtb inh 1, BoNT A protease 0, GDH-TPI counter -3, BoNT-F LC inh -1 and Anthrax LF inh2 -1.
For Cc1ccc(C2NC(c3ccc(C)cc3)C(C)C(=NO)C2C)cc1 (stereo not drawn) the results were Bead autofluor 8306, FBA Mtb inh -1, BoNT A protease -1, GDH-TPI counter -2, BoNT-F LC inh -10 and Anthrax LF inh2 -3.
Screening O=C(NCCNC(=O)c1ccccn1)c1cccc(F)c1 returned Bead autofluor 3492, FBA Mtb inh -1, BoNT A protease 1, GDH-TPI counter -2, BoNT-F LC inh 20 and Anthrax LF inh2 9.
CCOC(=O)Cc1csc(NC(=O)/C=C/c2ccc(Br)o2)n1 was read as Bead autofluor 3568, FBA Mtb inh -3, BoNT A protease -1, GDH-TPI counter 75*, BoNT-F LC inh 3 and Anthrax LF inh2 4.
`CC(C)OC(=O)c1cc2ccccc2[nH]1` gave Bead autofluor 21156*, FBA Mtb inh 4, BoNT A protease -5, GDH-TPI counter -15, BoNT-F LC inh -4 and Anthrax LF inh2 3.
CCC1(C)Cc2ccccc2-c2nc[nH]c(=O)c21 (stereo not drawn) was read as Bead autofluor 3923, FBA Mtb inh -1, BoNT A protease -2, GDH-TPI counter 0, BoNT-F LC inh -11 and Anthrax LF inh2 1.
